The results in this text go back to PubChem BioAssay (NCI).

Compounds without any hit were thinned out: in the full panel of roughly 83,000, 20% have a hit.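 Compound tested at a single concentration for 48 hours in 96-well plates; a percent growth value below 10 was scored as active.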 A number with no mark means an inactive call. Active and inactive are the calls of the source.

Experiment in all cases: NCI-60 one-dose screen, 48 h (100 = growth as untreated, 0 = no growth, -100 = all killed)
Holding throughout (details): 10 µM unless noted

Experiment [1] has as its system HCT-15 colon.
Experiment [2] relates to HT29 colon.
For experiment [3], the system named is SNB-75 CNS.
In experiment [4] the test system is SNB-19 CNS.
Experiment [5] has as its system U251 CNS.
Experiment [6] relates to PC-3 prostate.
Experiment [7] deals with SK-MEL-5 melanoma.
For experiment [8], the system named is UACC-62 melanoma.
Experiment [9] relates to LOX IMVI melanoma.
In experiment [10] the test system is SK-MEL-28 melanoma.
The test system of experiment [11] is SK-MEL-2 melanoma.
Experiment [12] relates to EKVX NSCLC.
Experiment [13] deals with SN12C renal.
Experiment [14] concerns UO-31 renal.
Experiment [15] deals with TK-10 renal.
The test system of experiment [16] is ACHN renal.
Experiment [17] has as its system CAKI-1 renal.
Experiment [18] deals with CCRF-CEM leukemia.
The test system of experiment [19] is MOLT-4 leukemia.

With `N#Cc1cc(-c2nc3ccccc3s2)c(=O)n(NS(=O)(=O)c2ccccc2)c1N`, the growth in experiment [1] was 108%; in experiment [2], 107%; in experiment [3] it was 73.1%; in experiment [4], 103%; in experiment [5] it was 102%; in [6], 102%. In addition, the growth was 101% in [7]; 97.1% in experiment [8]; 99.4% in experiment [9]; 121% in [10]; 104% in experiment [11]; 101% in [12]. The growth is 99.9% in [13]; 72.7% in experiment [14]; 137% in experiment [15]; 99.5% in [16]; 81.8% in experiment [17]; 105% in experiment [18]. In addition, the growth in experiment [19] is 107%.

For the compound `CCN1CCN(CCNc2nccc(-c3c(-c4cccc(OC)c4)nc4occn34)n2)S1(=O)=O`, the growth is 102% in experiment [1]; 50.3% in [2]; 112% in [3]; 113% in [4]; 113% in [5]; 96.9% in experiment [6]. Further, the growth is 60.5% in [7]; 27.5% in experiment [8]; 76.6% in [9]; 47.3% in experiment [10]; 93.6% in [11]; 90.9% in [12]. The growth in [13] is 95.6%; in [14], 91.9%; in experiment [15] it was 128%; in experiment [16] it was 84.9%; in [17], 78.1%; in experiment [18] it was 117%. In experiment [19], the growth was 89%.

On to `COc1cccc(-c2ccc3c(c2)NC(=O)/C3=C\c2ccc[nH]2)c1`, for which the growth is 20.7% in [1]; 23.6% in experiment [2]; 44% in [3]; 81.6% in experiment [4]; 83.5% in [5]; 70.1% in experiment [6]. In addition, the growth is 11% in [7]; 44.3% in experiment [8]; 50.5% in experiment [9]; 70.7% in experiment [10]; 52.7% in experiment [11]; 26.1% in experiment [12]. Besides, the growth in experiment [13] is 69.2%; in experiment [14], 52.7%; in experiment [15], 27.1%; in experiment [16] it was 40.2%; in [17], 28.3%; in experiment [18], 19%. The growth in experiment [19] was 34.4%.

As to `COC(=O)C(OC(C)=O)C(OC(C)=O)c1ccc(OC)c(OC)c1` (configuration not stated), the growth in [1] is 97.8%; in [2], 97.2%; in [3] it was 96.4%; in experiment [4], 103%; in experiment [5], 97.5%; in experiment [6], 81.5%. The growth in [7] was 97.7%; in experiment [8], 100%; in experiment [9] it was 90%; in [10], 102%; in [11] it was 96.5%; in experiment [12], 107%. Moreover, the growth in [13] is 101%; in experiment [14], 106%; in [15], 115%; in experiment [16], 104%; in [17], 101%; in [18], 94.9%. The growth in experiment [19] is 85.5%.

`O=C(Nc1ccc(F)cc1)Nc1ccc(NC(=O)c2cc(Cl)nc3ccccc23)cc1`: the growth in experiment [1] was 98.7%; in experiment [2], 65.3%; in experiment [3], 67.2%; in experiment [4], 49.7%; in [5], 62.8%; in experiment [6] it was 59.4%. The growth in experiment [7] was 70.1%; in experiment [8], 72%; in experiment [9], 55%; in [10] it was 77.7%; in experiment [11], 90.3%; in experiment [12], 89.2%. In addition, the growth is 73.6% in [13]; 83.1% in experiment [14]; 83.5% in experiment [15]; 102% in experiment [16]; 78.5% in experiment [17]; 41.9% in experiment [18]. The growth in experiment [19] was 64.2%.

With `CCCCCN1C=C/C(=C\C(=O)N2CCCc3ccccc32)c2ccccc21`, the growth was 102% in experiment [1]; 73.2% in experiment [2]; 108% in experiment [3]; 93.9% in [4]; 87.6% in [5]; 86.7% in experiment [6]. In addition, the growth was 92.7% in [7]; 75.2% in experiment [8]; 87.3% in [9]; 104% in [10]; 90.9% in experiment [11]; 76.4% in [12]. For the same compound, the growth in experiment [13] was 89.9%; in [14], 75.5%; in experiment [15], 105%; in experiment [16], 106%; in [17], 80.3%; in experiment [18], 69.7%. For the same compound, the growth in experiment [19] was 78.5%.

With `Nc1c(C(=O)Nc2ccnc3ccccc23)sc2nc3c(cc12)CN(Cc1ccccc1)CC3`, the growth in experiment [1] was 69.9%; in experiment [2], 103%; in experiment [3], 110%; in experiment [4], 83.7%; in experiment [5], 98%; in experiment [6], 45.5%. Further, the growth in experiment [7] was 9.7% (active); in [8], 49.4%; in [9] it was 69.6%; in experiment [10] it was 102%; in experiment [11], 101%; in experiment [12], 66.1%. The growth is 74.6% in experiment [13]; 62.2% in experiment [14]; 102% in experiment [15]; 68.4% in [16]; 74.7% in experiment [17]; 26.1% in experiment [18]. For the same compound, the growth in experiment [19] was 18.2%.

Take `CCOc1cccc(-c2nc(N)nc(Nc3ccccc3SSc3ccccc3Nc3nc(N)nc(-c4cccc(OCC)c4)n3)n2)c1`: the growth in experiment [1] is 18.5%; in experiment [2] it was 110%; in [3], 90.5%; in [4], 55.1%; in [5], 8.24% (active); in experiment [6], 29.5%. In addition, the growth was 88% in [7]; 66.2% in experiment [8]; 4.82% (active) in [9]; 93.6% in experiment [10]; 98.1% in experiment [11]; 60.5% in experiment [12]. The growth in experiment [13] is 32.9%; in experiment [14] it was -25.5% (active); in experiment [15], 102%; in [16] it was 59.5%; in experiment [17], 8.02% (active); in [18], 46.5%. In experiment [19], the growth was 56.7%.
